Counter-ions that a name gives are not always drawn. Over roughly 2,000 compounds, “fractional viability relative to vehicle” has its median near 0.91; the lowest 2% begin near 0.045. The list comes from a sample in which the lowest values are over-represented; it also holds similar structures and randomly drawn compounds.
System: TYKNU
Experiment: fractional viability relative to vehicle; TYKNU is a high-grade serous ovarian cancer line; higher = less growth inhibition
Details: 72 h
Procedure, shortened: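 Drug treatment lasted 72 h, with cells grown at 37 °C in 5% CO2 in RPMI 1640 supplemented with 10% FBS. Beforehand, TYKNU control cells or their lentiCRISPRv2 knockout derivatives had been seeded at 500 cells per well into drug-stamped 384-well plates carrying a ~2100-compound library at 2 or 10 μM, in duplicate. Viability came from Cell Titer Glo luminescence, with averaged duplicate treatment wells normalised to duplicate control wells in the same plate position.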

[1] = 2uM, genotype: DNM1L knockout (sgDNM1L #1)
[2] = 2uM, genotype: sgCTRLA1 (non-targeting control)
[3] = 10uM, genotype: DNM1L knockout (sgDNM1L #1)
[4] = 10uM, genotype: sgCTRLA1 (non-targeting control)

Compound | fractional viability [1] | fractional viability [2] | fractional viability [3] | fractional viability [4]
c1coc(CNc2ncnc3[nH]cnc23)c1 [Kinetin] | 1.01 | 1.01 | 0.361 | 0.431
Cc1nn(C)c2c1C(c1ccc(C(F)(F)F)cc1)C(C#N)=C(N)O2 (centres undefined) | 0.924 | 1.08 | 0.886 | 0.86
OC(CN1CCN(c2cccc(Cl)c2)CC1)C(c1ccccc1)c1ccccc1 (centres undefined) | 0.96 | 1.02 | 0.831 | 1.05
Cc1cc(C(O)=C2C(=O)C(=O)N(CCCN3CCOCC3)C2c2ccncc2)ccc1OCc1ccccc1 (centres undefined) | 0.77 | 0.984 | 0.802 | 0.726
NC(=O)C(c1ccccc1)(c1ccccc1)[C@@H]1CCN(CCc2ccc3c(c2)CCO3)C1 [Darifenacin HBr] | 0.951 | 1.21 | 0.794 | 0.953
C=C[C@]1(C)C[C@@H](OC(=O)CSC(C)(C)CNC(=O)[C@H](N)C(C)C)[C@]2(C)[C@H](C)CC[C@]3(CCC(=O)[C@H]32)[C@@H](C)[C@@H]1O [Valnemulin HCl] | 0.403 | 0.236 | 0.385 | 0.238
COc1ccc(C(=O)CC2(O)C(=O)Nc3c(Cl)ccc(Cl)c32)cc1 (centres undefined) | 0.264 | 0.243 | 0.175 | 0.186
Cc1ccc(NC(=O)c2ccc(CN3CC[C@H](N(C)C)C3)c(C(F)(F)F)c2)cc1Nc1nccc(-c2cncnc2)n1 [Bafetinib (INNO-406)] | 0.684 | 0.569 | 0.0871 | 0.0998
Cc1ccc(NC(=O)c2ccc(CN3CCN(C)CC3)cc2)cc1Nc1nc(-c2cccnc2)cs1 [Masitinib (AB1010)] | 1.29 | 1.09 | 0.779 | 0.775
Cc1ccc(NC(=O)c2ccc(CN3CCN(C)CC3)cc2)cc1Nc1nccc(-c2cccnc2)n1 [Imatinib Mesylate (STI571)] | 1.08 | 1.12 | 0.599 | 0.612
CCN1CCN(Cc2ccc(C(=O)Nc3ccc(C)c(Oc4ccc5c(c4)CC(=O)N5)c3)cc2C(F)(F)F)CC1 | 0.704 | 0.758 | 0.477 | 0.756
Cc1ccc(C(=O)Nc2ccc(CN3CCN(C)CC3)c(C(F)(F)F)c2)cc1C#Cc1cnc2[nH]ncc2c1 | 0.214 | 0.169 | 0.0362 | 0.0116
Cc1ccc(C(=O)Nc2ccc(CN3CCN(C)CC3)c(C(F)(F)F)c2)cc1C#Cc1cnc2cccnn12 | 0.227 | 0.185 | 0.0344 | 0.0177
Cc1ccc(NC(=O)c2ccc(CN3CCN(C)CC3)cc2)cc1Nc1nccc(-c2cccnc2)n1 [Imatinib (STI571)] | 1.18 | 1.1 | 0.839 | 0.867
CC(C)n1nc(-c2ccc3oc(N)nc3c2)c2c(N)ncnc21 | 0.194 | 0.191 | 0.181 | 0.171
Cc1nc(N(C)C(=O)Cc2ccc(-c3ccccn3)cc2)sc1S(N)(=O)=O [Pritelivir (BAY 57-1293)] | 0.897 | 0.947 | 0.855 | 0.818
COc1cccc(C=NCCN=Cc2cccc(OC)c2[O-])c1[O-].[Cl-].[Mn+3] | 0.805 | 0.978 | 0.756 | 0.897
Cc1nc2ccc(-n3ncc(C(=O)c4cc5ccccc5[nH]4)c3N)cc2[nH]1 | 0.935 | 0.923 | 0.958 | 0.819
Cc1ccc(NC(=O)C2(c3ccc4c(c3)OC(F)(F)O4)CC2)nc1-c1cccc(C(=O)O)c1 [VX-809 (Lumacaftor)] | 0.94 | 1.12 | 0.933 | 1.06

Compound | fractional viability [1] | fractional viability [2] | fractional viability [3] | fractional viability [4]
CCO[C@@H]1OC(=O)C[C@@H]1NC(=O)[C@@H]1CCCN1C(=O)[C@@H](NC(=O)c1ccc(N)c(Cl)c1)C(C)(C)C | 0.968 | 1.18 | 0.898 | 1.09
CCC1C/C(=C\c2cccnc2)C(=O)/C(=C/c2cccnc2)C1 (centres undefined) | 0.104 | 0.0876 | 0.0563 | 0.0253
COc1cc2c(cc1OC)[C@@H]1Cc3ccc(OC)c(OC)c3CN1CC2 [Rotundine] | 1.17 | 1.06 | 1.18 | 1.01
CC[C@]12C=CCN3CC[C@@]4(c5cc([C@@]6(C(=O)OC)C[C@@H]7C[C@@H](C(C)(F)F)CN(Cc8c6[nH]c6ccccc86)C7)c(OC)cc5N(C)[C@H]4[C@@](O)(C(=O)OC)[C@@H]1OC(C)=O)[C@@H]32 [Vinflunine Tartrate] | 0.191 | 0.144 | 0.142 | 0.114
O=C(CCCCCN1C(=O)c2cccc3cccc(c23)C1=O)NO [Scriptaid] | 0.411 | 0.51 | 0.108 | 0.109
O=C(O)C1=C[C@@H](O)[C@@H](O)[C@H](O)C1 [Shikimic Acid] | 0.996 | 1.17 | 0.84 | 1.06
COCC[n+]1c2c(n(Cc3cnccn3)c1C)C(=O)c1ccccc1C2=O [YM155 (Sepantronium Bromide)] | 0.0411 | 0.0393 | 0.0214 | 0.0241
COc1cc2ncnc(Sc3nnc(C)s3)c2cc1OC | 0.747 | 0.866 | 0.0591 | 0.0581
O=C(C[S+]([O-])Cc1ccco1)NC/C=C\COc1cc(CN2CCCCC2)ccn1 (centres undefined) [Lafutidine] | 1 | 1.2 | 0.826 | 1.06
O=C([O-])c1ccccc1O.[Na+] [Sodium salicylate] | 1.08 | 1.09 | 0.913 | 1.03
CN1CCN(c2ccc3nc(-c4c(N)c5c(F)cccc5[nH]c4=O)[nH]c3c2)CC1 [Dovitinib (TKI258) Lactate] | 0.398 | 0.423 | 0.0366 | 0.0252
CN1CCN(c2ccc3nc(-c4c(N)c5c(F)cccc5[nH]c4=O)[nH]c3c2)CC1 [Dovitinib (TKI-258, CHIR-258)] | 0.523 | 0.465 | 0.119 | 0.0963
O=C(O)c1ccc(N2C(=O)/C(=C\c3ccc(-c4ccc([N+](=O)[O-])cc4)o3)C=C2c2ccccc2)cc1 | 0.851 | 0.873 | 0.899 | 0.776
O=c1ncccn1[C@@H]1O[C@H](CO)[C@@H](O)[C@H]1O [Zebularine] | 0.97 | 1.06 | 0.676 | 0.938
O=C(Nc1ccccc1)N1CCN(c2nc(-c3ccccc3)ns2)CC1 | 1.06 | 1.14 | 0.828 | 0.976
COc1cc2c(Nc3ccc(NC(=O)c4ccccc4)cc3)ncnc2cc1OCCCN1CCOCC1 | 0.862 | 0.959 | 0.266 | 0.22
COc1cc2nccc(Oc3ccc(NC(=O)C4(C(=O)Nc5ccc(F)cc5)CC4)cc3)c2cc1OC | 1.15 | 1.17 | 0.615 | 0.64
COc1cc2c(Oc3ccc(NC(=O)C4(C(=O)Nc5ccc(F)cc5)CC4)cc3F)ccnc2cc1OCCCN1CCOCC1 | 0.628 | 0.631 | 0.0524 | 0.0418
CCN(C(=O)c1c(O)c2c(Cl)cccc2n(C)c1=O)c1ccccc1 [Laquinimod] | 1.22 | 1.14 | 0.958 | 1.08

Compound | fractional viability [1] | fractional viability [2] | fractional viability [3] | fractional viability [4]
CC[C@H](Nc1ncnc2[nH]cnc12)c1nc2cccc(F)c2c(=O)n1-c1ccccc1 [CAL-101 (Idelalisib, GS-1101)] | 0.947 | 1.11 | 0.863 | 0.971
CN(C)CC(=O)Nc1ccc2[nH]c(=O)c3ccccc3c2c1 | 0.84 | 1.06 | 0.74 | 1.03
Nc1nc(Nc2ccc3c(c2)CCC(N2CCCC2)CC3)nn1-c1cc2c(nn1)-c1ccccc1CCC2 (centres undefined) | 0.343 | 0.242 | 0.0232 | 0.0259
CNC[C@@H](O)c1ccc(O)c(O)c1 [L-Adrenaline] | 0.842 | 1 | 0.784 | 0.91
CC(C)Oc1ccc(C(=O)N[C@H](CNC(=O)CN(C)C)Cc2ccc(-c3cn4cccc([C@H](C)O)c4n3)cc2)cc1Cl | 0.413 | 0.508 | 0.29 | 0.438
Clc1cccc(-c2nnnn2Cc2cccnc2)c1Cl | 0.755 | 0.927 | 0.755 | 0.73
O=[N+]([O-])c1ccc2c(c1)S(=O)(=O)C=C2 [Stattic] | 0.0799 | 0.101 | 0.0327 | 0.0222
CS(=O)(=O)Nc1ccc([N+](=O)[O-])cc1Oc1ccccc1 [Nimesulide] | 0.973 | 1.1 | 0.922 | 1.01
O=C(O)c1cc(=O)[nH]c(=O)[nH]1 [Orotic acid (6-Carboxyuracil)] | 0.916 | 1.04 | 1.02 | 1.12
COc1ccc([C@]2(C#N)CC[C@@H](C(=O)O)CC2)cc1OC1CCCC1 [Cilomilast] | 0.977 | 1.1 | 0.843 | 1.15
CCc1c(Cl)c(O)c(Cl)c(O)c1C(=O)O[C@H]1[C@H](O)[C@H](OC)[C@H](OC/C2=C\C=C\C[C@H](O)/C(C)=C/[C@H](CC)[C@@H](O[C@@H]3OC(C)(C)[C@@H](OC(=O)C(C)C)[C@H](O)[C@@H]3O)/C(C)=C/C(C)=C/C[C@@H]([C@@H](C)O)OC2=O)O[C@@H]1C [Fidaxomicin] | 0.741 | 0.893 | 0.494 | 0.0966
C[C@H]1O[C@@H](O[C@H]2[C@@H](O)C[C@H](O[C@H]3[C@@H](O)C[C@H](O[C@H]4CC[C@@]5(C)[C@H](CC[C@@H]6[C@@H]5C[C@@H](O)[C@]5(C)[C@@H](C7=CC(=O)OC7)CC[C@]65O)C4)O[C@@H]3C)O[C@@H]2C)C[C@H](O)[C@@H]1O [Digoxin] | 0.0546 | 0.0452 | 0.032 | 0.0309
CCS(=O)(=O)N1CCC([C@@H](C)n2c(C)c(C(=O)NCc3c(OC)cc(C)[nH]c3=O)c3ccccc32)CC1 | 0.746 | 0.93 | 0.908 | 0.836
NC(=O)NO [Hydroxyurea] | 0.92 | 1.14 | 0.948 | 1.16
CC(C)c1cnn2c(NCc3ccccc3)cc(NCCCCCCN)nc12 | 1.09 | 1.13 | 0.83 | 0.972
CN(NC(=O)CC(=O)NN(C)C(=S)c1ccccc1)C(=S)c1ccccc1 [Elesclomol (STA-4783)] | 0.0609 | 0.0221 | 0.0751 | 0.0222
O=C(O)c1ccccc1 [Benzoic Acid] | 0.793 | 0.98 | 0.581 | 0.958
O=C(O)CCNC(=O)c1ccccc1 [Betamipron] | 0.922 | 1.11 | 0.923 | 0.986

Source: the supplement of paper PMC5919970
